Compounds without any hit were thinned out: in the full panel of roughly 83,000, 20% have a hit.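 Treatment: one concentration, 48 hours, 96-well format. Scoring: percent growth, with anything below 10 considered active.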 Values without a mark were called inactive. Activity calls are given as the source filed them.
Tests used:
Assay in all cases: NCI-60 one-dose screen, 48 h (100 = growth as untreated, 0 = no growth, -100 = all killed)
Details in all cases: 10 µM unless noted
T-47D breast = test system: T-47D breast
BT-549 breast = test system: BT-549 breast
MDA-MB-435 melanoma = test system: MDA-MB-435 melanoma
SW-620 colon = test system: SW-620 colon
MCF7 breast = test system: MCF7 breast
HCT-116 colon = test system: HCT-116 colon
HCC-2998 colon = test system: HCC-2998 colon
KM12 colon = test system: KM12 colon

Compound	growth (T-47D breast)	growth (BT-549 breast)	growth (MDA-MB-435 melanoma)	growth (SW-620 colon)	growth (MCF7 breast)	growth (HCT-116 colon)	growth (HCC-2998 colon)	growth (KM12 colon)
CS(=O)(=O)Nc1cc(-c2ccc3ncnc(Nc4ccc(F)c(Cl)c4)c3c2)ccc1Cl	12.2%	49.4%	58.2%	75.4%	23.9%	59.5%	79.9%	52.7%
COc1ccc(-c2nc3ccc(C)cc3c3c2c(=O)n(C)c(=O)n3C)cc1OC	106%	120%	90%	103%	97.7%	105%	98.2%	116%
O=c1oc2c(cnc3ccccc32)cc1-c1cccc(Cl)c1	107%	115%	97%	106%	99.2%	105%	109%	110%
CC(C)(Sc1cc(C(C)(C)C)c(O)c(C(C)(C)C)c1)Sc1cc(C(C)(C)C)c(OC(=O)CCC(=O)O)c(C(C)(C)C)c1	31.4%	54.8%	47.2%	44.9%	35.8%	28.3%	42.9%	33.3%
Nc1c(C(=O)Nc2cccc3ncccc23)sc2nc3c(cc12)CN(Cc1ccccc1)CC3	41.3%	71.5%	22.1%	83.7%	53.1%	74.2%	93.5%	86.7%
O=C(CN1C(=O)S/C(=C\C(Cl)=C\c2ccccc2)C1=O)NC1CCS(=O)(=O)C1 (centres undefined)	15.7%	76.5%	66.2%	22.6%	13.7%	5.67% (active)	103%	65.4%
O=C(/C=C/c1ccccc1Cl)c1cccc(OCCCCOc2cccc(C(=O)/C=C/c3ccccc3Cl)c2)c1	91.2%	116%	106%	99%	51.7%	50.1%	104%	101%
C=CC(=O)Nc1cccc(Oc2nccc(Nc3nnc(-c4ccc(Br)cc4)s3)n2)c1	82.1%	109%	94.3%	96%	70.8%	98.9%	114%	100%
COC12C=C/C(=C(/C(=O)OCCSc3ccnn3C)C(=O)CCCCCCCCC3(OC)C=C/C(=C(/C(=O)OCCSc4ccnn4C)C(=O)CCCCCCCC1)O3)O2	33.2%	-22.7% (active)	-3.93% (active)	18.5%	14.7%	-38.5% (active)	-86.1% (active)	-57.6% (active)
N=C(N)c1ccc(-c2ccc(-c3ccccc3)o2)o1	32.8%	64.6%	-32.9% (active)	1.14% (active)	20.6%	19.4%	46.9%	16.6%
CC1(C)N=C(N)N=C(N)N1c1ccc(S(=O)(=O)Nc2nccs2)cc1	95.6%	94.1%	102%	98.2%	103%	100%	113%	101%
CCN(CCNc1ccc(C)c2sc3cc(Cl)ccc3c(=O)c12)CC(C)(C)O	69.5%	84.9%	35.2%	82.2%	58.5%	50.6%	39.6%	40.5%
Cc1nn(-c2ccc([N+](=O)[O-])cc2)c2ncnc(N/N=C/c3ccccc3O)c12	11.6%	30.6%	26.5%	25.1%	11.9%	18.1%	40.4%	22.3%
COC1C(O)CC(OC2CC(OC3CC(O[C@@H]4C(=O)c5c(cc6cc(OC7CC(OC8CC(O)C(O)C(C)O8)C(O)C(C)O7)c(C)c(O)c6c5O)CC4[C@H](OC)C(=O)O)OC(C)C3O)OC(C)C2O)OC1C (some centres undefined)	25.5%	21.4%	28.8%	32%	10.1%	15.4%	38.6%	22.9%
COc1cc(/C=C2\C(=O)N(CCCOc3cc(O)c4c(=O)cc(-c5ccccc5)oc4c3)c3ccccc32)cc(OC)c1O	44.6%	49.7%	-35.1% (active)	38.4%	48.9%	63.7%	82.9%	62.2%
COc1cc(/C=C/c2cn[nH]c2-c2ccc(C)cc2)cc(OC)c1OC	22.2%	32.9%	-16.2% (active)	19.7%	13.1%	11.7%	78.8%	29.9%
CCN(CC)C(=O)C1=C(C)NC(=O)NC1c1ccc2c(c1)OCO2 (centres undefined)	104%	111%	108%	105%	97.4%	110%	114%	112%
CCOC(=O)/C=C1\S/C(=N\Nc2cc(=O)[nH]c3ccc(Br)cc23)N(c2ccccc2)C1=O	7.62% (active)	75.1%	94.5%	27.8%	22.2%	27.1%	110%	88.5%
O=C(N/N=C/c1ccc(Cl)cc1)c1ccc(NC(=O)c2ccccn2)cc1	52.1%	62.7%	63.8%	71.5%	52.3%	5.15% (active)	72.3%	73.2%
CCOC(=O)c1[nH]cc2c1CCc1sc(Nc3ccccn3)nc1-2	55.4%	79.4%	86.2%	103%	57.1%	75.7%	94.6%	64.3%
C=C(C)[C@@H]1CC[C@]2(C(=O)Nc3ccccn3)CC[C@]3(C)[C@H](CC[C@@H]4[C@@]5(C)CCCNC(C)(C)[C@@H]5CC[C@]43C)[C@@H]12	25.9%	25.7%	2.12% (active)	-31.7% (active)	8.22% (active)	-43.4% (active)	5.09% (active)	10.6%
CSc1ccc2c3c(n(CCCn4ccnc4)c(=O)c2c1)-c1ccccc1C3=O	15.9%	63.4%	64.6%	31.5%	9.87% (active)	10.6%	75.9%	45.4%
CNCC[C@H](Oc1cccc2ccccc12)c1cccs1	99.9%	94.2%	88.5%	106%	78.1%	68.8%	79%	109%
Ic1ccc(Nc2nc3nonc3nc2Nc2ccc(I)cc2)cc1	-9.49% (active)	-21.7% (active)	6.04% (active)	13.8%	3.42% (active)	0.308% (active)	8.32% (active)	7.87% (active)
O=C(/C=C/C12c3ccccc3C(c3ccccc31)C1C(=O)NC(=O)C12)c1ccc(Cl)cc1Cl (centres undefined)	9.41% (active)	14.6%	-0.0298% (active)	5.09% (active)	6.75% (active)	2.09% (active)	68.2%	17.4%
Nc1nc2ccccc2c2c(=O)c3cc(Cl)ccc3sc12	45.3%	105%	101%	117%	27.2%	88.7%	97.5%	12.9%
COc1ccc(C(=O)C/C(=C\c2ccc(O)c(OC)c2)C(=O)NN)cc1	66.9%	63.7%	9.68% (active)	84.1%	47.9%	72.2%	104%	73.2%
COc1ccc(-c2nc3c(c(-c4ccc(Cl)cc4)nn3-c3ccccc3)c(-c3ccccc3)c2C#N)cc1	94.3%	106%	105%	104%	96%	101%	115%	98.5%

From PubChem BioAssay (NCI)
